Results filed as inconclusive are left out. Where a call stands in place of a potency, no number is given. The source made the active and inactive calls. Unless noted, the call rests on the fitted dose curve; in most records, active means well fitted curve in the direction sought with a large enough effect in the repeat runs; inconclusive means weak or mixed curves; inactive means no such curve, though single readings can be large; an effect the other way counts as inactive or inconclusive.
Tests used:
[1] = qHTS assay for small molecule agonists of the p53 signaling pathway (AID 651631; calls by dose curve; further: nearly all actives have a fitted effect of over 15% in size; further: potency means the concentration at half of the fitted maximal effect)
Outline: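 Stably transfected HCT-116 cells (beta-lactamase behind p53 response elements) get compounds after a 5 h settling period; 16 h later at 37 °C, FRET substrate is loaded and fluorescence read after 2 h.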

[2] = qHTS assay for small molecules that induce genotoxicity in human embryonic kidney cells expressing luciferase-tagged ATAD5 (AID 651632); further: nearly all actives have a fitted effect of over 15% in size
Outline: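 Test compounds were delivered by pin tool onto HEK293T reporter cells (2,000/well) expressing ATAD5 fused to luciferase. After 16 hr at 37C, 5% CO2, Amplite was added for 30 min at room temperature and luminescence was measured.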

[3] = qHTS assay for small molecules that induce genotoxicity in human embryonic kidney cells expressing luciferase-tagged ATAD5 - cell viability (AID 651634; calls by dose curve; further: nearly all actives have a fitted effect of over 25% in size)
Outline: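 Quantitative high-throughput format. HEK293T cells expressing ATAD5 fused to luciferase were plated at 2,000 cells/well and treated 15.5 hr with compound versus DMSO. Viability was determined by fluorescent live-cell protease substrate, 30 min at 37C.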

[4] = qHTS assay for small molecule disruptors of the mitochondrial membrane potential (AID 720635); further: potency means the concentration at half of the fitted maximal effect
Outline: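 Mitochondrial membrane potential tracked with Mito-MPS dye, red aggregates (ex 540/em 590 nm) against green monomers (ex 490/em 535 nm). Compound treatment 1 hr at 37C, dye 30 min in HepG2.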

[5] = qHTS assay to test for compound auto fluorescence at 590 nm (red) in HepG2 cells (AID 720674)
Outline: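 We screened compounds on adherent HepG2 cells, incubating them for an hour at 37 C in 5% CO2 before reading emission at 590 nm under 540 nm excitation; values reflect equivalence to Rose Bengal sodium fluorescence.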

[6] = qHTS assay to test for compound auto fluorescence at 535 nm (green) in HepG2 cells (AID 720675)
[7] = qHTS assay to test for compound auto fluorescence at 460 nm (blue) in HEK293 cells (AID 720678)
Outline: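 Cells were seeded and left to adhere for 4-5 hr at 37C. Compounds were then pin-transferred. After an overnight incubation at 37C under 5% CO2, intrinsic fluorescence at 405/460 nm was measured and referenced to triamterene.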

[8] = qHTS assay to test for compound auto fluorescence at 590 nm (red) in HEK293 cells (AID 720679)
Outline: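 Each well held 2,000 HEK293 cells in medium containing 10% dialyzed FBS. Following 4-5 hr attachment at 37C, 23 nL test compound or DMSO was added; plates sat overnight, and red fluorescence (540/590nm) was recorded.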

[9] = qHTS assay for small molecule disruptors of the mitochondrial membrane potential - cell viability (AID 720634; calls by dose curve; further: nearly all actives have a fitted effect of over 20% in size; further: potency means the concentration at half of the fitted maximal effect)
Outline: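 Same-well counter-screen: following the MMP dye addition, CellTiter-Glo was added to 1 hr compound-treated HepG2 cells and luminescence read after 30 min at room temperature.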

[10] = qHTS assay for small molecule agonists of the p53 signaling pathway - cell viability (AID 651633; calls by dose curve; further: nearly all actives have a fitted effect of over 30% in size; further: potency means the concentration at half of the fitted maximal effect)
Outline: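 Viability counter-read: CellTiter-Glo luminescence (30 min, room temperature) in the same p53RE-bla plates. These plates had been exposed to compounds for 16 h at 37 C.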

Row | SMILES | Potency [1] | Potency [2] | Potency [3] | Potency [4] | outcome [5] | outcome [6] | outcome [7] | outcome [8] | Potency [9] | Potency [10]
1 | O=c1oc2ccccc2c(O)c1C1CCCc2ccccc21 (centres undefined) | inactive | inactive | inactive | 13.7 µM (active) | inactive | inactive | inactive | inactive | – | –
2 | ClCC(Cl)Cl | inactive | inactive | inactive | inactive | inactive | – | inactive | inactive | inactive | –
3 | CC(=O)Nc1cc([As](=O)(O)O)ccc1O | inactive | inactive | inactive | inactive | inactive | – | inactive | inactive | inactive | –
4 | CCCCCCBr | inactive | – | inactive | inactive | inactive | inactive | inactive | inactive | inactive | inactive
5 | CC1(C)CON(Cc2ccccc2Cl)C1=O | inactive | inactive | inactive | inactive | – | inactive | inactive | inactive | inactive | –
6 | COc1cccc(C(=O)NN(C(=O)c2cc(C)cc(C)c2)C(C)(C)C)c1C | inactive | inactive | inactive | – | inactive | inactive | inactive | inactive | – | –
7 | CCOC(=O)NC(=S)Nc1ccccc1NC(=S)NC(=O)OCC | 61.1 µM (active) | inactive | inactive | – | inactive | inactive | inactive | inactive | inactive | –
8 | CNC(=O)Oc1ccccc1C1OCCO1 | inactive | inactive | inactive | – | inactive | inactive | inactive | inactive | inactive | –
9 | Cc1cc(C)nc(Nc2ccccc2)n1 | inactive | inactive | inactive | – | inactive | inactive | inactive | inactive | inactive | –
10 | O=[N+]([O-])c1cccc2cccnc12 | inactive | – | – | – | – | inactive | inactive | inactive | inactive | inactive
11 | CC(C)(C)NCC(O)c1cc(Cl)c(N)c(Cl)c1 (centres undefined) | 1.33 µM (active) | – | inactive | – | inactive | inactive | inactive | inactive | inactive | inactive
12 | ClC(Br)Br | inactive | inactive | inactive | – | – | inactive | inactive | inactive | inactive | –
13 | CCCCCCI | inactive | inactive | inactive | inactive | inactive | inactive | inactive | inactive | inactive | –
14 | N#Cc1c(Cl)cccc1Cl | inactive | inactive | inactive | – | – | inactive | inactive | inactive | inactive | –
15 | C[N+](=O)[O-] | inactive | inactive | inactive | inactive | inactive | – | inactive | inactive | inactive | –
16 | CN/C(=N\[N+](=O)[O-])NCC1CCOC1 (centres undefined) | inactive | – | inactive | – | inactive | inactive | inactive | inactive | inactive | inactive
17 | O=C1c2ccccc2C(=O)c2ccccc21 | inactive | inactive | inactive | – | inactive | inactive | inactive | inactive | inactive | –
18 | COC(=O)COc1ccc(Cl)cc1Cl | inactive | – | inactive | – | inactive | inactive | inactive | inactive | inactive | inactive
19 | Cc1cc(C)c(C(=O)P(=O)(C(=O)c2c(C)cc(C)cc2C)c2ccccc2)c(C)c1 | inactive | inactive | inactive | inactive | inactive | inactive | inactive | inactive | inactive | –
20 | CN1C[C@@H](NS(=O)(=O)N(C)C)C[C@@H]2c3cccc4c3c(cn4C)C[C@H]21 | inactive | inactive | inactive | inactive | inactive | inactive | inactive | inactive | inactive | –
21 | COc1ncc(F)c2nc(S(=O)(=O)Nc3c(F)cccc3F)nn12 | – | inactive | inactive | – | inactive | inactive | inactive | inactive | inactive | inactive

Row | SMILES | Potency [1] | Potency [2] | Potency [3] | Potency [4] | outcome [5] | outcome [6] | outcome [7] | outcome [8] | Potency [9] | Potency [10]
22 | c1coc(-c2nc3ccccc3[nH]2)c1 | inactive | – | inactive | – | – | inactive | inactive | inactive | – | –
23 | CCCCc1ccc(O)cc1 | – | inactive | inactive | 48.5 µM (active) | inactive | – | inactive | inactive | inactive | inactive
24 | COc1cc(OC)nc(NC(=O)NS(=O)(=O)c2ncccc2OCC(F)(F)F)n1 | – | inactive | inactive | inactive | inactive | – | inactive | inactive | inactive | inactive
25 | Fc1ccc(C2(Cn3cncn3)OC2c2ccccc2Cl)cc1 (centres undefined) | – | inactive | inactive | – | inactive | inactive | inactive | inactive | inactive | inactive
26 | O=[N+]([O-])c1cccc(O)c1 | – | inactive | inactive | 43.4 µM (active) | inactive | inactive | inactive | inactive | inactive | inactive
27 | CC(=O)C(Cl)Cl | – | inactive | inactive | – | inactive | inactive | inactive | inactive | inactive | inactive
28 | Cc1ncsc1CCCl | – | inactive | inactive | – | inactive | inactive | inactive | inactive | inactive | inactive
29 | COC(=O)C(C)Oc1ccc(Oc2ccc(Cl)cc2Cl)cc1 (centres undefined) | – | inactive | inactive | – | inactive | inactive | inactive | inactive | inactive | inactive
30 | CCN(CC)C(C)C(=O)c1ccccc1 (centres undefined) | – | inactive | inactive | inactive | – | inactive | inactive | inactive | inactive | inactive
31 | COC(=O)C1=CCCN(C)C1 | – | inactive | inactive | inactive | inactive | – | inactive | inactive | inactive | inactive
32 | C[N+](C)=CCl | – | inactive | inactive | – | inactive | inactive | inactive | inactive | inactive | inactive
33 | CC1(C)COP(Oc2ccccc2)OC1 | – | inactive | inactive | inactive | inactive | inactive | inactive | inactive | inactive | inactive
34 | CC1(C)C(=O)NC(=O)NC1=O | – | inactive | inactive | inactive | inactive | inactive | inactive | inactive | inactive | inactive
35 | Oc1c(Cl)cccc1Cl | – | inactive | inactive | inactive | inactive | inactive | inactive | inactive | inactive | inactive
36 | O=[N+]([O-])c1cc(Cl)c(Cl)c(Cl)c1 | – | inactive | inactive | – | inactive | inactive | inactive | inactive | inactive | inactive
37 | CCOP(=S)(OCC)SCSc1ccc(Cl)cc1 | – | inactive | inactive | inactive | inactive | – | inactive | inactive | inactive | inactive
38 | O=C(O)c1cccc(Cl)c1 | – | inactive | inactive | – | inactive | – | inactive | inactive | inactive | inactive
39 | O=C1CN=C(c2ccccc2)c2cc([N+](=O)[O-])ccc2N1 | – | inactive | inactive | inactive | inactive | inactive | inactive | inactive | inactive | inactive
40 | CC(C)CC#N | – | inactive | inactive | inactive | inactive | inactive | inactive | inactive | inactive | inactive
41 | C=CCC1=C(C)[C@@H](OC(=O)[C@@H]2[C@@H](C=C(C)C)C2(C)C)CC1=O | – | inactive | inactive | 15.4 µM (active) | inactive | inactive | inactive | inactive | 61.1 µM (active) | 61.1 µM (active)
42 | OCCBr | – | inactive | inactive | inactive | inactive | inactive | inactive | inactive | inactive | inactive

— PubChem BioAssay (Tox21)
